# From PMC7862700, “An all-to-all approach to the identification of sequence-specific readers for epigenetic DNA modifications on cytosine”
# Tests used:
# Experiment in all cases: DAPPL (digital affinity profiling via proximity ligation, sequencing); 10 mM Tris-HCl pH 7.5, 50 mM NaCl, 1 mM DTT, 4% glycerol, room temperature, 30 min; GST-TFs on glutathione beads, 16-mer random dsDNA library, 0.1% formaldehyde crosslink after washing; high values mean tight binding
# FLI1 = target: T1, FLI1 (Homo sapiens, UniProt Q01543 1-452); conditions: protein: recombinant; tags: N-terminal GST; dsDNA, one strand shown
# T1 sequence: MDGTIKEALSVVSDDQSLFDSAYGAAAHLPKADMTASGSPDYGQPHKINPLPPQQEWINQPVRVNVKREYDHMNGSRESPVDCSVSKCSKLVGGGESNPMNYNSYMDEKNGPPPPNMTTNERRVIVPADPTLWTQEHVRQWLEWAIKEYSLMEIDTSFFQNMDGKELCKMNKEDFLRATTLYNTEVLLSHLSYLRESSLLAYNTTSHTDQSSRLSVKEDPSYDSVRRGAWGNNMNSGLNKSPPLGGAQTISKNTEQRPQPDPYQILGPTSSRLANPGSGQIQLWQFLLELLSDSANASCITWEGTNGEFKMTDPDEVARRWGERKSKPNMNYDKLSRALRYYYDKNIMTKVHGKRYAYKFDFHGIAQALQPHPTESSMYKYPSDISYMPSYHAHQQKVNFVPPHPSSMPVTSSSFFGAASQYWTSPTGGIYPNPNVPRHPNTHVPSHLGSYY
# In short: (§1)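 In yeast, human transcription factors were expressed with a GST fusion, then pulled down on glutathione beads and given DNA barcodes. Pooled with a tag-only sample, they were exposed to 200 nmole of a 16-mer random double-stranded DNA library (Tris/NaCl/DTT/glycerol buffer, room temperature, 30 min), washed, crosslinked with 0.1% formaldehyde, proximity-ligated using BsaI/T4 ligase for 1 h at 37 °C, PCR-amplified and read on an Illumina NextSeq500. Each hexamer's frequency of reads for a factor, divided by the matching frequency for the tag-only sample, gives the binding signal.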
# ELK1 = target: T2, ELK1 (Homo sapiens, UniProt P19419 1-428); conditions: protein: recombinant; tags: N-terminal GST; dsDNA, one strand shown
# T2 sequence: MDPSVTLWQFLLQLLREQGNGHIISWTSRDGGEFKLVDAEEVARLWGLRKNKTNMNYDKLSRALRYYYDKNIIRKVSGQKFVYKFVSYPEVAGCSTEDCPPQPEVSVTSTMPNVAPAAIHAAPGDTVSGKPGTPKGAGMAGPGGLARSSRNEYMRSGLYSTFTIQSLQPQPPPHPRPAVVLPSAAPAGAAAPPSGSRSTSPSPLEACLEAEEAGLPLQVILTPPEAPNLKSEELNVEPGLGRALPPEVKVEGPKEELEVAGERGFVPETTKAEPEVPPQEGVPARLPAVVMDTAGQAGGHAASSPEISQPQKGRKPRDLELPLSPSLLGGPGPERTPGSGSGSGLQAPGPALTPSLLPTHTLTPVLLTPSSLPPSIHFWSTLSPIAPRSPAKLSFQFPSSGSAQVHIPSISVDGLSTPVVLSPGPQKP
# In short: as §1
# GABPA = target: T3, GABPA (Homo sapiens, UniProt Q06546 1-454); conditions: protein: recombinant; tags: N-terminal GST; dsDNA, one strand shown
# T3 sequence: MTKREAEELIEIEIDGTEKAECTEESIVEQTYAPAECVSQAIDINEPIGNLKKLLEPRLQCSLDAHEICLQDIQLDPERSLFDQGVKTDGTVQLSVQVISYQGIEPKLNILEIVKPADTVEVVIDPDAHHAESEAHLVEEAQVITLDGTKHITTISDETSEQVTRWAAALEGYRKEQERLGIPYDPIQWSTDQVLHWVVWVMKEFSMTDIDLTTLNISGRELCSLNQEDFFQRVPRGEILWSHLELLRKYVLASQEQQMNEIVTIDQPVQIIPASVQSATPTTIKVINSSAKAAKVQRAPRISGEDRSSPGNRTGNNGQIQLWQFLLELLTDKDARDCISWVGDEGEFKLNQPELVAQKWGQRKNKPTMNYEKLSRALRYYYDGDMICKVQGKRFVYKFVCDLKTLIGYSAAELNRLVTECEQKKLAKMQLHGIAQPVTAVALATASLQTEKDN
# In short: as §1
# ERG = target: T4, ERG (Homo sapiens, UniProt P11308 1-479); conditions: protein: recombinant; tags: N-terminal GST; dsDNA, one strand shown
# T4 sequence: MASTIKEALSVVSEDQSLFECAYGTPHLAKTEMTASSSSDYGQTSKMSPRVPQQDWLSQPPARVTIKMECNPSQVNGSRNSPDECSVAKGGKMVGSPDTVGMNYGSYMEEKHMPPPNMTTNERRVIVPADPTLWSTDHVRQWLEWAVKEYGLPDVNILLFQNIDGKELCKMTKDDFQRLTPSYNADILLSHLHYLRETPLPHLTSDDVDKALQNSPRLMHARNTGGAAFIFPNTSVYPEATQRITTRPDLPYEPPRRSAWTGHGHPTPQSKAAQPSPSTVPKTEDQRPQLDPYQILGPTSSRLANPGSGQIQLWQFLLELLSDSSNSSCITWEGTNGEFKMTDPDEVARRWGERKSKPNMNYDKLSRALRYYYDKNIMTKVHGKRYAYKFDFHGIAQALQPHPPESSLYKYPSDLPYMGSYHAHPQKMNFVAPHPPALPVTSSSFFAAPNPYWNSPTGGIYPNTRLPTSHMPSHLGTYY
# In short: as §1
# ELF1 = ELF1 (Homo sapiens, UniProt P32519 1-619); conditions: protein: recombinant; tags: N-terminal GST; dsDNA, one strand shown
# In short: as §1
# EHF = target: T5, EHF (Homo sapiens, UniProt Q9NZC4 1-300); conditions: protein: recombinant; tags: N-terminal GST; dsDNA, one strand shown
# T5 sequence: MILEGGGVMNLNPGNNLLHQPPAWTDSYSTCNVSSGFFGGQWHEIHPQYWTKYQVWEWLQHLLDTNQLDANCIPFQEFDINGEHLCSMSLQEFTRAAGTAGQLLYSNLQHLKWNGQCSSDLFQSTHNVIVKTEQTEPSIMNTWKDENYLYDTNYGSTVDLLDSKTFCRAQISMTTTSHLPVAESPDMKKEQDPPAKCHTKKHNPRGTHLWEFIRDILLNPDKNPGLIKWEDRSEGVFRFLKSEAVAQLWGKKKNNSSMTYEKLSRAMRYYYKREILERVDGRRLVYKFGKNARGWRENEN
# In short: as §1
# SPI1 = SPI1 (Homo sapiens, UniProt P17947 1-270); conditions: protein: recombinant; tags: N-terminal GST; dsDNA, one strand shown
# In short: as §1
# SPIB = SPIB (Homo sapiens, UniProt Q01892 1-262); conditions: protein: recombinant; tags: N-terminal GST; dsDNA, one strand shown
# In short: as §1
# ELK3 = target: T6, ELK3 (Homo sapiens, UniProt P41970 1-407); conditions: protein: recombinant; tags: N-terminal GST; dsDNA, one strand shown
# T6 sequence: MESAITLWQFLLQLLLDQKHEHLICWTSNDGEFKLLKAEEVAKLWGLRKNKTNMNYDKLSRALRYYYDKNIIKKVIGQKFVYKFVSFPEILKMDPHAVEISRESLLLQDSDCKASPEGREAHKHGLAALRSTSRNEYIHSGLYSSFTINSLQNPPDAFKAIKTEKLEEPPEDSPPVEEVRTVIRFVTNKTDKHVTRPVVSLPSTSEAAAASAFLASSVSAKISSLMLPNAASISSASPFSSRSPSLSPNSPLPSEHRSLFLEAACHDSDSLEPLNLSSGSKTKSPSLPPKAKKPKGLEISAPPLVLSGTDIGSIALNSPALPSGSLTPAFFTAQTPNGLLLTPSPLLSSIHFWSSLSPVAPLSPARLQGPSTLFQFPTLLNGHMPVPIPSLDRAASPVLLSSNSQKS
# In short: as §1
# FEV = target: T7, FEV (Homo sapiens, UniProt Q99581 1-238); conditions: protein: recombinant; tags: N-terminal GST; dsDNA, one strand shown
# T7 sequence: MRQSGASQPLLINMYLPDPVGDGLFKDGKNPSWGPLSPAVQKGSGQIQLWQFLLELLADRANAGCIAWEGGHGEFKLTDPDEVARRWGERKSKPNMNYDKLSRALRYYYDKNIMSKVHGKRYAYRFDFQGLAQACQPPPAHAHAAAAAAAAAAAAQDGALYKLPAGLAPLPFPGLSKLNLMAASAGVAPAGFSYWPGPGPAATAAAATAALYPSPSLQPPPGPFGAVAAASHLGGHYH
# In short: as §1
# ETV5 = ETV5 (Homo sapiens, UniProt P41161 1-510); conditions: protein: recombinant; tags: N-terminal GST; dsDNA, one strand shown
# In short: as §1
# HSF1 = HSF1 (Homo sapiens, UniProt Q00613 1-529); conditions: protein: recombinant; tags: N-terminal GST; chain copies: 3; dsDNA, one strand shown
# In short: as §1
# SPIC = target: T8, SPIC (Homo sapiens, UniProt Q8N5J4 1-248); conditions: protein: recombinant; tags: N-terminal GST; dsDNA, one strand shown
# T8 sequence: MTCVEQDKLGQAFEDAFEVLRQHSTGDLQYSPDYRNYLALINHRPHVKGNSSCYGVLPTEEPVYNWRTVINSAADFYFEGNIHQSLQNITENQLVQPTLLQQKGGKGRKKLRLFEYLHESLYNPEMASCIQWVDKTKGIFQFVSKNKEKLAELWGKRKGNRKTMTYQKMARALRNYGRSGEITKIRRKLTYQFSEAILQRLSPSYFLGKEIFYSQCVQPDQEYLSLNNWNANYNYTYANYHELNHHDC
# In short: as §1
# ELF4 = ELF4 (Homo sapiens, UniProt Q99607 1-663); conditions: protein: recombinant; tags: N-terminal GST; dsDNA, one strand shown
# In short: as §1
# ELK4 = target: T9, ELK4 (Homo sapiens, UniProt P28324-2 1-405); conditions: protein: recombinant; tags: N-terminal GST; dsDNA, one strand shown
# T9 sequence: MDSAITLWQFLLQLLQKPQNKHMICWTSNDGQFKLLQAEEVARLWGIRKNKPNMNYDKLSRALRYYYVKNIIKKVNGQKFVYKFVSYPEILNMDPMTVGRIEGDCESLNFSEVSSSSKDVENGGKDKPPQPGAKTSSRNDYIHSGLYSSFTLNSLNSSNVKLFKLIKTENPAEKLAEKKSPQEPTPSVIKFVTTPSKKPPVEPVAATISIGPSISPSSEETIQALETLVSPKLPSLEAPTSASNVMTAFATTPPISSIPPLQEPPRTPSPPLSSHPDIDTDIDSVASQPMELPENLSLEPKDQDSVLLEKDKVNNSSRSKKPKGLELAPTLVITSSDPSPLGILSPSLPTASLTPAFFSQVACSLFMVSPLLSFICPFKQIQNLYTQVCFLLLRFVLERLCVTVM
# In short: as §1
# ETV2 = target: T10, ETV2 (Homo sapiens, UniProt O00321 1-342); conditions: protein: recombinant; tags: N-terminal GST; dsDNA, one strand shown
# T10 sequence: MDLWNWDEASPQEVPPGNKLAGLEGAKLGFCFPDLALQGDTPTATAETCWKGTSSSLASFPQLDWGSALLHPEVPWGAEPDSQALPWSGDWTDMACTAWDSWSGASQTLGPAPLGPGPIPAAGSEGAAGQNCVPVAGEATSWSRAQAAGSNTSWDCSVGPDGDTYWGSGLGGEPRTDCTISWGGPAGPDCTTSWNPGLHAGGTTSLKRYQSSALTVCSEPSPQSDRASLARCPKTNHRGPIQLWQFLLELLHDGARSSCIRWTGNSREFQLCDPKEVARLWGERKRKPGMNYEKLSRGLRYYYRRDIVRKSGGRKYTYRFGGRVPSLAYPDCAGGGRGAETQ
# In short: as §1
# ELF3 = target: T11, ELF3 (Homo sapiens, UniProt P78545 1-371); conditions: protein: recombinant; tags: N-terminal GST; dsDNA, one strand shown
# T11 sequence: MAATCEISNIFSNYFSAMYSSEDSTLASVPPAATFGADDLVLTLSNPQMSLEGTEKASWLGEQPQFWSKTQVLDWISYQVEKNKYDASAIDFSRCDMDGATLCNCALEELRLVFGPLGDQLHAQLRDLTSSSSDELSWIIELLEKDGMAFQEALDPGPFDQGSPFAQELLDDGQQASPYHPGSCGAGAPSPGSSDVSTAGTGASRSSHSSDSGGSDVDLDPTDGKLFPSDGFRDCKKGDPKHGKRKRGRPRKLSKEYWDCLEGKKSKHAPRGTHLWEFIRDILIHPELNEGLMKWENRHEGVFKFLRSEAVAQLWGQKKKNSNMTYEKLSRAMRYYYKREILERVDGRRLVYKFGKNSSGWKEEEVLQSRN
# In short: as §1
# ETV1 = ETV1 (Homo sapiens, UniProt P50549 1-477); conditions: protein: recombinant; tags: N-terminal GST; dsDNA, one strand shown
# In short: as §1
# ETV1, sequence (P50549 whole entry): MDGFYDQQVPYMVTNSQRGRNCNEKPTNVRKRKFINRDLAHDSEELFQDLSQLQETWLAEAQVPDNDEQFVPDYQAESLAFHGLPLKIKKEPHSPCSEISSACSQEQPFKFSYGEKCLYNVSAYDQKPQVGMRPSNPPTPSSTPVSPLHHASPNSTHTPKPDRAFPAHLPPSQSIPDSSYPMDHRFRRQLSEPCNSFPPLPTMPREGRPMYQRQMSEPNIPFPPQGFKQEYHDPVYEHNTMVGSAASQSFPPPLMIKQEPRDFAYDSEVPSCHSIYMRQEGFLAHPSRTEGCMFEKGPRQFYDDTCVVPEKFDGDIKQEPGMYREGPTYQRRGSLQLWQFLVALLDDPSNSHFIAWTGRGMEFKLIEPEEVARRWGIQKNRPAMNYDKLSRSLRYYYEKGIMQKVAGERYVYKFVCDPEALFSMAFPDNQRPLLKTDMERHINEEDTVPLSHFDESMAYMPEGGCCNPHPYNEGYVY
# ELF4, sequence (Q99607 whole entry): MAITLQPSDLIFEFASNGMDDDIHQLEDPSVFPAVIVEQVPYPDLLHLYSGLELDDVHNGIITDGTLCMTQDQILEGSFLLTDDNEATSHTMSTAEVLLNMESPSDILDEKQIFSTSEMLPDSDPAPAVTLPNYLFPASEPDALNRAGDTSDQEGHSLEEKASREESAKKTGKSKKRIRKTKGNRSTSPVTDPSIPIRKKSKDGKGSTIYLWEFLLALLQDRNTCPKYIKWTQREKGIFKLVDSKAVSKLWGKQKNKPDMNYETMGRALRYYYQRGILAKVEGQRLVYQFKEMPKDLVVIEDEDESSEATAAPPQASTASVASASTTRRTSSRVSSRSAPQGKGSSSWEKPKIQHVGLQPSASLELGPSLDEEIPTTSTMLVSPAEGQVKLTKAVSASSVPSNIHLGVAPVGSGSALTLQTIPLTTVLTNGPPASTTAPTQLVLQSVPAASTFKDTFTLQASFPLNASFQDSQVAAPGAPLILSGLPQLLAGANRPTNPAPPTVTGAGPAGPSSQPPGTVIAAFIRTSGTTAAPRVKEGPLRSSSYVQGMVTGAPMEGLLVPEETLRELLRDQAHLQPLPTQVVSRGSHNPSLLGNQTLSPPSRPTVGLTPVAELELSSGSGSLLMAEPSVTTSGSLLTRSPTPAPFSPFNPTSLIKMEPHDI
# ETV5, sequence (P41161 whole entry): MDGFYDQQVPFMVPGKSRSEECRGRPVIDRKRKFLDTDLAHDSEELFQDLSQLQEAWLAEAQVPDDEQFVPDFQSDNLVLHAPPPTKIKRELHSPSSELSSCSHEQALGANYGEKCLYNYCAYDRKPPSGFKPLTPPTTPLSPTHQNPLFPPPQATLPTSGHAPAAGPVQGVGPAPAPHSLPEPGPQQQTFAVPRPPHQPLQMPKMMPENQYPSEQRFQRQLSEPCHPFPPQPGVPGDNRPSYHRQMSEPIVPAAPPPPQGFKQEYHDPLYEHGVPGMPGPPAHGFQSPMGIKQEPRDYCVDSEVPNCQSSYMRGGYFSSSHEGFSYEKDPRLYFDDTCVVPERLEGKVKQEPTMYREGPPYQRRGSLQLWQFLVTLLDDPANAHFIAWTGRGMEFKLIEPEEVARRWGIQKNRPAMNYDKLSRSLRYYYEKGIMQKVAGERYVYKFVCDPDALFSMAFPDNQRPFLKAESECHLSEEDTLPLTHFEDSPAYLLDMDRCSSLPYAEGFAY
# SPIB, sequence (Q01892 whole entry): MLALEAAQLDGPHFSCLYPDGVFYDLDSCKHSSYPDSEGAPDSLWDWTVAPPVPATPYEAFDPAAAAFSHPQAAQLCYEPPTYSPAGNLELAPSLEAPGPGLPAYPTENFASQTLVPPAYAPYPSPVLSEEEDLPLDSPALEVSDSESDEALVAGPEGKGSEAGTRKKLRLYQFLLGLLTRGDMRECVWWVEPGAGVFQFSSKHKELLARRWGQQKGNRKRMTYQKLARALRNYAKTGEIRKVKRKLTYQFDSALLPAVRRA
# ELF1, sequence (P32519 whole entry): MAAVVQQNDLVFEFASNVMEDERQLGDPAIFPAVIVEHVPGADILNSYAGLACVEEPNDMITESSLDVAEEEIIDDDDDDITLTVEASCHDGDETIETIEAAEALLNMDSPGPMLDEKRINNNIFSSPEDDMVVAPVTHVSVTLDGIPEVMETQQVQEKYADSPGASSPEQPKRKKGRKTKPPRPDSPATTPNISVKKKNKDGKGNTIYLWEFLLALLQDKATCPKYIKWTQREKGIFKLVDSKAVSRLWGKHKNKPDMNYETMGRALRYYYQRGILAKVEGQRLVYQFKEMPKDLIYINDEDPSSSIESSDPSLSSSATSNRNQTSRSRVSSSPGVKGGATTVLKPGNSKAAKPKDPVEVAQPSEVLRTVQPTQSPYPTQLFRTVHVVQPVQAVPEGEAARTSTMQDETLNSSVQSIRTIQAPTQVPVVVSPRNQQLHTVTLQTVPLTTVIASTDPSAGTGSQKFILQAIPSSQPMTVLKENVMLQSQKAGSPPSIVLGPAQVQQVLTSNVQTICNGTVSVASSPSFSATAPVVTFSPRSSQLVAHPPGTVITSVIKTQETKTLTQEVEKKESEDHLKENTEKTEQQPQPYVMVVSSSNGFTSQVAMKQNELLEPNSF
# HSF1, sequence (Q00613 whole entry): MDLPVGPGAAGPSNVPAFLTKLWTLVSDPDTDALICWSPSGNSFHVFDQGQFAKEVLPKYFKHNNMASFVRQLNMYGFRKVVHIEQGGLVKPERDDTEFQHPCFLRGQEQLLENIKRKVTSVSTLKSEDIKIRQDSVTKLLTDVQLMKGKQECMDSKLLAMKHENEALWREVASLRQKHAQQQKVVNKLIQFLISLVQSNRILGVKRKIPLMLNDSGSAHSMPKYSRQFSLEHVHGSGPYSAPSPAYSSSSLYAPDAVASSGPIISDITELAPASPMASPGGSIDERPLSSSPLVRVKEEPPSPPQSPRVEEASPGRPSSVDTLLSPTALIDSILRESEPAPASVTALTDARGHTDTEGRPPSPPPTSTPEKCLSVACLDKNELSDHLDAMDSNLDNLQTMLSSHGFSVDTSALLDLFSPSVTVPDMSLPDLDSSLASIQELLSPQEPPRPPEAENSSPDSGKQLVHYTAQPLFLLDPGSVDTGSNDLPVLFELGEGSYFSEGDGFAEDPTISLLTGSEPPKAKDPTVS
sequence,measurement,setting,value
ATGGTC,binding signal,FLI1,"1.66 fold enrichment (6-mer frequency, TF over GST control)"
same,binding signal,ELK1,"1.45 fold enrichment (6-mer frequency, TF over GST control)"
same,binding signal,GABPA,"1.65 fold enrichment (6-mer frequency, TF over GST control)"
same,binding signal,ERG,"1.69 fold enrichment (6-mer frequency, TF over GST control)"
same,binding signal,ELF1,"1.55 fold enrichment (6-mer frequency, TF over GST control)"
same,binding signal,EHF,"1.47 fold enrichment (6-mer frequency, TF over GST control)"
same,binding signal,SPI1,"1.64 fold enrichment (6-mer frequency, TF over GST control)"
same,binding signal,SPIB,"1.66 fold enrichment (6-mer frequency, TF over GST control)"
same,binding signal,ELK3,"1.52 fold enrichment (6-mer frequency, TF over GST control)"
same,binding signal,FEV,"1.36 fold enrichment (6-mer frequency, TF over GST control)"
same,binding signal,ETV5,"1.57 fold enrichment (6-mer frequency, TF over GST control)"
same,binding signal,HSF1,"1.01 fold enrichment (6-mer frequency, TF over GST control)"
same,binding signal,SPIC,"1.63 fold enrichment (6-mer frequency, TF over GST control)"
same,binding signal,ELF4,"1.59 fold enrichment (6-mer frequency, TF over GST control)"
same,binding signal,ELK4,"1.38 fold enrichment (6-mer frequency, TF over GST control)"
same,binding signal,ETV2,"1.47 fold enrichment (6-mer frequency, TF over GST control)"
same,binding signal,ELF3,"1.48 fold enrichment (6-mer frequency, TF over GST control)"
same,binding signal,ETV1,"1.41 fold enrichment (6-mer frequency, TF over GST control)"
